# Activity calls are given as the source filed them.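 How the source made its calls: active means compounds killing one labelled cell type while sparing the other, by normalised counts and ratio limits, not self-fluorescent; inactive means the rest.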
# Assay: EMT-state selective cytotoxicity in co-culture – imaging, PC-3E GFP, TEM4-18 mCherry, primary screen (AID 1345086);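 further: cells exposed to compound for 72 h before imaging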;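 on red/green cell ratio (normalised): normalised mesenchymal count divided by normalised epithelial count so high means epithelial killing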
# Settings: PC-3E GFP / TEM4-18 mCherry co-culture, imaging cell counts, at 1 µM; for red/green cell ratio (normalised): actives lie on both sides, counts scaled to control wells, 1 = unselective
# [1] = measured here: epithelial PC-3E GFP cell survival
# [2] = measured here: mesenchymal TEM4-18 mCherry cell survival
SMILES,red/green cell ratio (normalised),normalised cell number [1],normalised cell number [2]
Oc1ccc(Oc2cnc3ccc(Cl)cc3n2)cc1,0.74 (inactive),1.41,1.05
Nc1ncnc2c1ncn2C1C[C@H](O)[C@@H](CO)O1 (stereo partly drawn),0.92 (inactive),0.99,0.91
CO/N=C1/C[C@]2(C[C@@H]3C[C@@H](C/C=C(\C)C[C@@H](C)/C=C/C=C4\COC5[C@H](O)C(C)=C[C@@H](C(=O)O3)[C@]45O)O2)O[C@H](/C(C)=C/C(C)C)[C@H]1C (stereo partly drawn),1.32 (inactive),1,1.32
CC(C)(O)CC[C@@H](O)[C@](C)(O)C1CC[C@@]2(O)C3=CC(=O)C4C[C@@H](O)[C@@H](O)C[C@]4(C)C3CC[C@]12C (stereo partly drawn),0.93 (inactive),0.94,0.88
C/C=C/[C@@H]1CC[C@@H]2C[C@H](C)CC[C@H]2[C@]1(C)C(=O)[C@H]1OC(=O)[C@@H](CO)N(C)C1=O,1.09 (inactive),1.06,1.15
COc1cc(C(=O)O)cc(C)c1C(=O)CC(C)O (stereo not drawn),0.9 (inactive),1.04,0.94
CC1=CC2C(C(C)C)CCC(C)(O)C2CC1 (stereo not drawn),1.01 (inactive),1.1,1.11
CC1=C2[C@](C)(C=CC1=O)C[C@H](O)[C@H]1[C@H](C)C(=O)O[C@]21C,1.06 (inactive),1.09,1.15
C[C@@H]1C[C@@H](O)[C@@H](O)CO1,1.05 (inactive),0.91,0.96
C#C[C@]1(O)CC[C@@H]2C3[C@H](C)CC4=C(CCC(=O)C4)[C@H]3CC[C@@]21C (stereo partly drawn),1.13 (inactive),1.07,1.21
COC(=O)C[C@H]1C2(C)CC34OC5(C)O[C@]6(C7/C(=C(/O)C(C)C)C(=O)O[C@@H](c8ccoc8)[C@]7(C)C(OC(C)=O)[C@@H](OC(C)=O)[C@]6(O5)C13C)[C@H](OC(C)=O)[C@@]4(O)C2OC(=O)C(C)C (stereo partly drawn),1.02 (inactive),1.08,1.1
C[C@@H]1C=C2C=C[C@@](C)(O)[C@](C)(C(=O)CCO)[C@H]2[C@@H](O)C1,0.85 (inactive),1.08,0.91
O=c1c(-c2ccc(O)cc2)coc2c(C3O[C@H](CO)[C@@H](O)[C@H](O)[C@H]3O)c(O)ccc12 (stereo partly drawn),1 (inactive),1.12,1.13
CC(C)=CCCC(C)C1CC[C@@]2(C)C3=C(CC[C@]12C)C1(C)CC[C@H](O)C(C)(C)C1CC3 (stereo partly drawn),1.05 (inactive),1.09,1.14
O=C(O)c1cn(C2CC2)c2cc(N3CCN(c4ncncn4)CC3)c(F)cc2c1=O,1.22 (inactive),0.88,1.08
CC(=O)O[C@@H]1CC2C(C)(C)C(=O)CC[C@]2(C)C2CC[C@@]3(C)[C@H](c4ccoc4)OC(=O)C4OC43[C@@]21C (stereo partly drawn),1.03 (inactive),0.94,0.97
CC1(C)CC[C@]2(C(=O)O)CC[C@]3(C)C(=CCC4[C@@]5(C)CC[C@H](O)[C@@](C)(CO)C5CC[C@]43C)C2C1 (stereo partly drawn),0.94 (inactive),1.05,0.98
NCC1O[C@@H](OC2C(N)C[C@@H](N)C(O)[C@H]2OC2OC(CO)C(OC3OC(CN)[C@@H](O)C(O)[C@H]3N)C2O)C(N)[C@@H](O)C1O (stereo partly drawn),1.11 (inactive),0.9,0.99
COC(=O)C[C@H]1C(C)(C)C(=O)[C@@H]2CC3=C(CC[C@]4(C)C3=CC(=O)O[C@H]4c3ccoc3)C1(C)C2=O,1.11 (inactive),0.96,1.06
CC(CC(=O)N1C(=O)OC[C@H]1c1ccccc1)N1C(=S)OC[C@@H]1c1ccccc1 (stereo partly drawn),0.97 (inactive),1.02,0.99
C=C(C)n1cc(C(=O)OC)c(=O)c2cc(F)c(F)c(OC)c21,1.15 (inactive),0.99,1.14
O=C(NCC[C@H](O)C(=O)O)OCc1ccccc1,1.04 (inactive),1.09,1.14

SMILES,red/green cell ratio (normalised),normalised cell number [1],normalised cell number [2]
CC(=O)NCCc1ccc(O)c(-c2c(O)c(O)c3c(c2O)C(=O)c2c(cc(O)c(C(=O)O)c2C(=O)O)C3=O)c1,1.13 (inactive),0.95,1.07
CC/C=C\[C@H](O)[C@H](O)C1=C(C)C(=O)[C@]2(O1)C(=O)N[C@@](OC)(C(=O)c1ccccc1)[C@@H]2O,1.21 (inactive),0.79,0.95
COC(=O)c1ccc(C(CC(C)C)NC(C)=O)o1 (stereo not drawn),1 (inactive),1.11,1.12
CC[C@@H]1OC(=O)c2c(OC)cc(=O)oc21,1.1 (inactive),1.01,1.11
COC(=O)C[C@@H]1C2(C)C(=O)[C@@H](CC3=C4CC(O)O[C@@H](c5ccoc5)[C@]4(C)CCC32)[C@H](O)C1(C)C (stereo partly drawn),1.16 (inactive),0.99,1.14
C=C1C(=O)OC(C(=O)OC)C1(O)CCCCCCCCC (stereo not drawn),1.05 (inactive),0.99,1.04
CCC(CCC(C)[C@H]1CCC2C3CC=C4C[C@@H](OC(C)=O)CC[C@]4(C)C3CC[C@@]21C)C(C)C (stereo partly drawn),0.94 (inactive),1.1,1.03
O=C(O)CS,1.05 (inactive),1.25,1.3
O=Cc1ccccc1O[C@@H]1O[C@H](CO)[C@H](O)[C@@H](O)[C@H]1O,0.97 (inactive),0.92,0.9
C[C@H](CCC(=O)NCC(=O)O)[C@H]1CCC2C3C(C[C@H](O)[C@@]21C)[C@@]1(C)CC[C@@H](O)CC1C[C@H]3O (stereo partly drawn),1.13 (inactive),0.89,1.01
COc1cc(O)c(C(C)=O)c(O)c1,0.99 (inactive),0.97,0.97
C[C@@H](Oc1ccc(Oc2ccc3ncc(Cl)nc3c2)cc1)C(=O)O,0.86 (inactive),1.19,1.03
COc1cc([C@@H]2c3cc4c(cc3[C@H](O)C3COC(=O)[C@H]32)OCO4)cc(OC)c1OC (stereo partly drawn),1.4 (inactive),0.16,0.22
CC(=O)OC1CC(C)OC(=O)CCC(O)CC1=O (stereo not drawn),0.98 (inactive),0.98,0.96
OC[C@H]1O[C@H](Oc2cc(O)cc(/C=C/c3ccc(O)cc3)c2)[C@H](O)[C@@H](O)[C@@H]1O,0.79 (inactive),1.3,1.03
C=C1C2=C(C(=O)N1OC)[C@H](O)[C@](C)(O)[C@H](CCCCC)O2,1.13 (inactive),1.01,1.15
CN(C(=O)c1ccccc1)C1C(O[C@@H]2OC(COS(=O)(=O)O)C(NC(=O)c3ccccc3)[C@H](OS(=O)(=O)O)[C@H]2OS(=O)(=O)O)OC2C[C@@H](NC(=O)c3ccccc3)[C@@H](OC3C(NC(=O)c4ccccc4)C[C@@H](NC(=O)c4ccccc4)[C@H](OS(=O)(=O)O)[C@H]3OS(=O)(=O)O)OC2C1OS(=O)(=O)O (stereo partly drawn),1 (inactive),1.06,1.06
O=C(O)C(c1ccccc1)c1ccccc1,1.12 (inactive),1.01,1.13
NC(CSCSCC(N)C(=O)O)C(=O)O (stereo not drawn),1.19 (inactive),0.91,1.08
O=C1CC(c2ccc(O)cc2)Oc2ccccc21 (stereo not drawn),1.07 (inactive),1.01,1.08
CCCC1=CC(=O)[C@H](O)[C@H]1O,1.01 (inactive),1.02,1.02
CC(=O)OCC1O[C@H](Sc2ccc(C)cc2)[C@@H]2[C@@H](OC(=O)N2Cc2ccccc2)C1OC(C)=O (stereo partly drawn),0.83 (inactive),1.3,1.08

SMILES,red/green cell ratio (normalised),normalised cell number [1],normalised cell number [2]
C=CC(C)(C)c1ccc2[nH]c3c(c2c1)C[C@@H]1CC[C@@]2(O)C4=CC(=O)[C@@H]5O[C@@]4(CC[C@]2(C)[C@@]31C)OC5(C)C,1.04 (inactive),0.97,1.01
COc1cc(OC)c2c(O)c(C(C)=O)c(C)cc2c1,1.01 (inactive),1.08,1.09
O=C(O)c1cn(C2CC2)c2cc(N3CCN(c4ccc(Cl)cc4Cl)CC3)c(F)cc2c1=O,0.98 (inactive),1,0.98
COc1c(F)c(F)cc(C(N)=O)c1F,1.04 (inactive),0.96,0.99
O=C(O)C1CC(C2CCCCN2)CN2CCCCC12 (stereo not drawn),1.06 (inactive),0.95,1
CC1=CO[C@]2(C1=O)[C@H]1C(=O)O[C@]3(C[C@@H]2C)C(C)=CC(=O)O[C@]13O,0.85 (inactive),1.16,0.99
NC(=O)c1cc(F)c(F)cc1F,0.98 (inactive),1.12,1.09
C=CC(C)(C)c1cc(O)ccc1OC1OC(CO)C(O)C(O)C1O (stereo not drawn),1.01 (inactive),0.93,0.94
CC1(C)C[C@@H]2C(=O)CC[C@@H]3O[C@]3(C)CC[C@H]21,0.92 (inactive),0.93,0.85
COc1cc(OC)c2c(=O)c(OC)c(-c3ccccc3)oc2c1,0.85 (inactive),1.32,1.13
O=C(NCc1ccccc1)C1O[C@H](NCc2ccccc2)[C@@H](O)[C@@H](O)C1O (stereo partly drawn),1.04 (inactive),1.09,1.13
CN(C(=O)Cc1ccccc1)C1C(O[C@@H]2OC(COS(=O)(=O)O)C(NC(=O)Cc3ccccc3)[C@H](OS(=O)(=O)O)[C@H]2OS(=O)(=O)O)OC2C[C@@H](NC(=O)Cc3ccccc3)[C@@H](OC3C(NC(=O)Cc4ccccc4)C[C@@H](NC(=O)Cc4ccccc4)[C@H](OS(=O)(=O)O)[C@H]3OS(=O)(=O)O)OC2C1OS(=O)(=O)O (stereo partly drawn),0.95 (inactive),1.04,0.99
COC(=O)CCC(C)[C@H]1CCC2C3C(C[C@H](O)[C@@]21C)[C@@]1(C)CC[C@@H](O)C[C@H]1C[C@H]3O (stereo partly drawn),1.15 (inactive),0.89,1.02
Cc1c(F)c(F)cc(C(=O)NC(=O)NC2CC2)c1F,1 (inactive),1.02,1.02
C/C=C/[C@@H]1C=C[C@@H]2C[C@H](C)CC[C@H]2[C@]1(C)/C(O)=C1\C(=O)[C@H](CO)N(C)C1=O,1.03 (inactive),0.99,1.01
COC(=O)[C@]12Oc3c(c(O)cc4c3C3C=C[C@]5(C4)C(=C(O)c4c(O)cc(C)cc4[C@@H]5OC(C)=O)C3=O)C(O)=C1C(=O)C=C[C@@H]2O,0.99 (inactive),0.87,0.86
CC(C)CCCC(C)C1CCC2C3CC(=O)[C@H]4C[C@@H](O)CC[C@]4(C)C3CC[C@]12C (stereo partly drawn),1.01 (inactive),1.04,1.05
Cc1oc(=O)c2c(O)cc(O)c(C)c2c1C,1.03 (inactive),1.11,1.14
COc1cc2c(c3oc4ccccc4c(=O)c13)[C@@H]1C=CO[C@@H]1O2,0.91 (inactive),0.44,0.4
O=C(N[C@@H](Cc1ccc(O)cc1)C(=O)O)OCc1ccccc1,0.96 (inactive),1.09,1.04
COc1ccc(-c2cc(=O)c3c(O)c(OC)c(O[C@H]4O[C@H](CO[C@@H]5O[C@@H](C)[C@H](O)[C@@H](O)[C@H]5O)[C@@H](O)[C@H](O)[C@H]4O)cc3o2)cc1,0.98 (inactive),1.05,1.03
CC(C)CCCC(C)[C@H]1CCC2C3C(=O)C=C4C[C@@H](O)CC[C@]4(C)C3CC[C@@]21C (stereo partly drawn),0.98 (inactive),0.98,0.95

# Reference: PubChem BioAssay
